The campaign covered roughly 5,500 compounds. About 2,000 (36%) were called active. Not shown: some 18% with an inconclusive outcome. Cut-off read from the data, not from the text of the source: active = normalized growth mostly below about 0.91 (no sharp cut-off); inconclusive = no clear call, values can overlap the other calls; inactive = mostly above about 0.92. This is one part of the list.
Assay: chemical genetic growth profiling, strain panel (AID 1159580);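 note: tested at 20 µM; growth read once vehicle control cultures reached saturation at 30 °C; 1 = growth at the plate median or of vehicle wells; lower values mean less growth of the strain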
Conditions: growth OD

Measured: normalized growth

CN(N=O)C(=O)N[C@@H]1[C@@H](O)[C@H](O)[C@@H](CO)O[C@@H]1O
inactive: S. cerevisiae deletion strains, locus YJL187C, strain SWE1 (second series), hits give low values 1.01 | S. cerevisiae deletion strains, locus YJR043C, strain POL32, hits give low values 1.01 | S. cerevisiae deletion strains, locus YJR066W, strain TOR1, hits give low values 0.99 | S. cerevisiae deletion strains, locus YKL009W, strain mrt4, hits give low values 1.05 | S. cerevisiae deletion strains, locus YKL068W, hits give low values 1 | S. cerevisiae deletion strains, locus YKL085W, strain MDH1 (second series), hits give low values 1.01 | S. cerevisiae deletion strains, locus YKL085W, strain MDH1, hits give low values 1.01 | S. cerevisiae deletion strains, locus YKL160W, strain elf1, hits give low values 1.02 | S. cerevisiae deletion strains, locus YKR001C, strain vps1, hits give low values 1 | S. cerevisiae deletion strains, locus YKR026C, strain gcn3, hits give low values 0.973 | S. cerevisiae deletion strains, locus YKR091W, strain srl3, hits give low values 0.988 | S. cerevisiae deletion strains, locus YLL001W, strain dnm1, hits give low values 0.987 | S. cerevisiae deletion strains, locus YLL026W, hits give low values 0.994 | S. cerevisiae deletion strains, locus YLL041C, strain sdh2, hits give low values 0.971 | S. cerevisiae deletion strains, locus YLR027C, strain aat2, hits give low values 1.01 | S. cerevisiae deletion strains, locus YLR039C, strain RIC1, hits give low values 1.03 | S. cerevisiae deletion strains, locus YLR058C, strain SHM2, hits give low values 1.01 | S. cerevisiae deletion strains, locus YLR102C, strain apc9, hits give low values 0.999 | S. cerevisiae deletion strains, locus YLR113W, strain HOG1, hits give low values 1.03 | S. cerevisiae deletion strains, locus YLR221C, strain rsa3, hits give low values 0.99 | S. cerevisiae deletion strains, locus YLR258W, strain gsy2, hits give low values 0.985 | S. cerevisiae deletion strains, locus YLR262C, strain YPT6 (second series), hits give low values 0.978 | S. cerevisiae deletion strains, locus YLR262C, strain YPT6, hits give low values 1.02 | S. cerevisiae deletion strains, locus YLR268W, strain sec22, hits give low values 0.999 | S. cerevisiae deletion strains, locus YLR320W, strain mms22, hits give low values 0.977 | S. cerevisiae deletion strains, locus YLR330W, strain CHS5, hits give low values 1.01 | S. cerevisiae deletion strains, locus YLR342W, strain FKS1 (second series), hits give low values 1.06 | S. cerevisiae deletion strains, locus YLR342W, strain FKS1, hits give low values 1.01 | S. cerevisiae deletion strains, locus YLR357W, strain rsc2, hits give low values 0.958 | S. cerevisiae deletion strains, locus YLR370C, strain arc18, hits give low values 0.999 | S. cerevisiae deletion strains, locus YLR371W, strain rom2, hits give low values 1.02 | S. cerevisiae deletion strains, locus YLR384C, strain iki3, hits give low values 0.986 | S. cerevisiae deletion strains, locus YLR418C, strain cdc73, hits give low values 0.994 | S. cerevisiae deletion strains, locus YML016C, strain PPZ1, hits give low values 1 | S. cerevisiae deletion strains, locus YML032C, strain rad52, hits give low values 1.02 | S. cerevisiae deletion strains, locus YML120C, strain ndi1, hits give low values 0.986 | S. cerevisiae deletion strains, locus YML124C, strain tub3, hits give low values 1 | S. cerevisiae deletion strains, locus YMR058W, strain fet3, hits give low values 1 | S. cerevisiae deletion strains, locus YMR078C, strain ctf18, hits give low values 1.01 | S. cerevisiae deletion strains, locus YMR125W, strain sto1, hits give low values 0.954 | S. cerevisiae deletion strains, locus YMR129W, hits give low values 1 | S. cerevisiae deletion strains, locus YMR205C, strain PFK2, hits give low values 0.98 | S. cerevisiae deletion strains, locus YMR223W, strain ubp8, hits give low values 1.04 | S. cerevisiae deletion strains, locus YMR231W, strain pep5, hits give low values 0.994 | S. cerevisiae deletion strains, locus YMR307W, strain GAS1, hits give low values 1.04 | S. cerevisiae deletion strains, locus YNL067W, strain RPL9B, hits give low values 1.03 | S. cerevisiae deletion strains, locus YNL071W, strain lat1, hits give low values 0.983 | S. cerevisiae deletion strains, locus YNL128W, strain TEP1, hits give low values 1.03 | S. cerevisiae deletion strains, locus YNL153C, strain GIM3, hits give low values 0.997 | S. cerevisiae deletion strains, locus YNL183C, strain NPR1, hits give low values 0.983 | S. cerevisiae deletion strains, locus YNL209W, strain ssb2, hits give low values 0.982 | S. cerevisiae deletion strains, locus YNL233W, strain BNI4, hits give low values 1.01 | S. cerevisiae deletion strains, locus YNL248C, strain rpa49, hits give low values 0.978 | S. cerevisiae deletion strains, locus YNL250W, strain rad50, hits give low values 1.03 | S. cerevisiae deletion strains, locus YNL271C, strain bni1, hits give low values 1 | S. cerevisiae deletion strains, locus YNL298W, strain CLA4, hits give low values 1.01 | S. cerevisiae deletion strains, locus YNL307C, strain MCK1, hits give low values 1.02 | S. cerevisiae deletion strains, locus YNL322C, strain KRE1 (second series), hits give low values 1.01 | S. cerevisiae deletion strains, locus YNR049C, strain mso1, hits give low values 0.983 | S. cerevisiae deletion strains, locus YNR052C, strain pop2, hits give low values 1.01 | S. cerevisiae deletion strains, locus YOL012C, strain htz1 0.87 | S. cerevisiae deletion strains, locus YOL147C, strain pex11, hits give low values 1.01 | S. cerevisiae deletion strains, locus YOR001W, strain rrp6, hits give low values 0.995 | S. cerevisiae deletion strains, locus YOR061W, strain CKA2, hits give low values 1.01 | S. cerevisiae deletion strains, locus YOR069W, strain VPS5, hits give low values 1.01 | S. cerevisiae deletion strains, locus YOR070C, strain gyp1, hits give low values 1.01 | S. cerevisiae deletion strains, locus YOR080W, strain dia2, hits give low values 0.996 | S. cerevisiae deletion strains, locus YOR083W, strain WHI5, hits give low values 0.986 | S. cerevisiae deletion strains, locus YOR106W, strain vam3, hits give low values 1.01 | S. cerevisiae deletion strains, locus YOR136W, strain idh2, hits give low values 1 | S. cerevisiae deletion strains, locus YOR144C, strain elg1, hits give low values 1.01 | S. cerevisiae deletion strains, locus YOR184W, strain ser1, hits give low values 1.01 | S. cerevisiae deletion strains, locus YOR231W, strain MKK1, hits give low values 1.02 | S. cerevisiae deletion strains, locus YOR265W, strain rbl2, hits give low values 1 | S. cerevisiae deletion strains, locus YOR270C, strain vph1, hits give low values 0.936 | S. cerevisiae deletion strains, locus YOR290C, strain snf2, hits give low values 1 | S. cerevisiae deletion strains, locus YOR316C, strain cot1, hits give low values 1 | S. cerevisiae deletion strains, locus YPL051W, strain arl3, hits give low values 1.02 | S. cerevisiae deletion strains, locus YPL078C, strain atp4, hits give low values 0.993 | S. cerevisiae deletion strains, locus YPL106C, strain sse1, hits give low values 1.02 | S. cerevisiae deletion strains, locus YPL240C, strain hsp82, hits give low values 0.983 | S. cerevisiae deletion strains, locus YPL256C, strain CLN2, hits give low values 1.06 | S. cerevisiae deletion strains, locus YPR119W, strain clb2, hits give low values 1 | S. cerevisiae deletion strains, locus YPR141C, strain kar3, hits give low values 0.996 | S. cerevisiae deletion strains, locus YPR163C, strain tif3, hits give low values 1 | S. cerevisiae deletion strains, locus YPR167C, strain met16, hits give low values 1.01 | S. cerevisiae deletion strains, strain wtn01, hits give low values 1 | S. cerevisiae strains, strain wild type, hits give low values 1.01
